# This is a sample that favours compounds with a hit; in the whole collection about 1.7% have one here.
# KCNH2 3.1 inh: KCNH2 3.1 (human) potassium channel inhibition; U2OS KCNH2 3.1, thallium flux FluxOr; active compounds read low; activity change, % (tested at about 1.8 µM); 0.95% of 340,000 active;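 active = maximum activity change below -70%; inconclusive = maximum activity change from -70% to -50%; inactive = maximum activity change above -50%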;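 also: thallium influx rate constant from kinetic fluorescence after stimulation buffer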
#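 Thallium flux read-out: FluxOr dye with Red40 quencher in HBSS/HEPES, 45 min at RT. Rate constants from kinetic reads were normalized to positive and negative DMSO controls. Cells: U2OS virally expressing the 3.1 isoform.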
# TRPML1 inh: inhibitors of human TRPML1 channel; Q9GZU1; TRPML1-inducible cells, Ca2+ dye fluorescence, FDSS; active compounds read low; inhibition of EC80 agonist-evoked calcium signal; activity change, negative = inhibition, % (test concentration not listed); 0.02% of 390,000 active; AID 624415; in the data active = activity change below about -50%; inconclusive = between about -30% and that limit;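 also: stimulus is agonist 54-4 at its EC80 concentration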
# Target sequence (Q9GZU1 whole entry, looked up): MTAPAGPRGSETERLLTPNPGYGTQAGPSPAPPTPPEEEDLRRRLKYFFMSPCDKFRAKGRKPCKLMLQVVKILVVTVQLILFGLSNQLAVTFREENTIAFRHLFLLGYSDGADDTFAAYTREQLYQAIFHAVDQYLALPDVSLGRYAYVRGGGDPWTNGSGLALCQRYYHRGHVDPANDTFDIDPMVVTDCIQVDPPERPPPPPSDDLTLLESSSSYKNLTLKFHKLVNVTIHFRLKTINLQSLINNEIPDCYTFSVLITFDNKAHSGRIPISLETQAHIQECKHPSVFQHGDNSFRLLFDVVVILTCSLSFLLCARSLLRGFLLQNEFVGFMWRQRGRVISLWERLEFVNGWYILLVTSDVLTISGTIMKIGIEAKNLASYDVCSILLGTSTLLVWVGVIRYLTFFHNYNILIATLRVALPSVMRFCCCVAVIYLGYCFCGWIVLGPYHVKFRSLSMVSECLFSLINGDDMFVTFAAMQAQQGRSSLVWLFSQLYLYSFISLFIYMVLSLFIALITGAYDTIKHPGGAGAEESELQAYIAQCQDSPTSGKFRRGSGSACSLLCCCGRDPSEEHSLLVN
#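 Calcium fluorescence in TRPML1-DL cells induced overnight with Tet: a 110 s read after compound pin addition, then a 110 s antagonist read after challenge with 54-4 at 4 uM final (EC80).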
# TRHR PAM: TRH receptor (human) allosteric enhancement; P34981; AID 493056; 0.66% of 360,000 active; enhancement, % at 2 µM; TRHR cells, fluo-8 calcium fluorescence, EC20 TRH enhancement; in the data active = enhancement above about 30%
#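 TRHR-expressing cells loaded with fluo-8 calcium dye were read kinetically (ex 480/em 530) during compound addition, then stimulated with an EC20 of TRH (10 nM final). Enhancement of the Gq-mediated intracellular calcium response was scored.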
# TRPML1 agonist: activates the human TRPML1 channel | Q9GZU1 | TRPML1-expressing cells, Ca2+ dye fluorescence, FDSS | activation, % (no concentration beside the values) | 0.12% of 410,000 active | AID 624414; in the data active = activation above about 50%; inconclusive = mostly about 30% to 49%
#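 Tetracycline-induced TRPML1-DL cells are seeded and incubated overnight before loading with a no-wash Ca2+ dye and quencher. Agonist activity is taken from the 110 s fluorescence read following compound pin-transfer on an FDSS, before EC80 54-4 challenge.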
# KCNH2 WT inh: inhibitors of human wildtype KCNH2 potassium channel; activity change, % at 1.84 µM; Q12809; AID 720551; 0.37% of 340,000 active; U2OS, BacMam KCNH2, thallium flux FluxOr; active compounds read low;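 active = maximum activity change below -70%; inconclusive = maximum activity change between -70% and -50%; inactive = maximum activity change above -50%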
#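 U2OS cells were transduced with wild-type KCNH2 virus (2.03 x 10^8 / mL) for 4 h at room temperature, then cultured overnight at 37 C. Thallium flux was read with FluxOr dye. Rate constants were normalized to DMSO controls.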
# TRHR ag: agonists of human TRH receptor | TRHR cells, calcium flux fluo-8, FDSS agonist mode | activation, % at 2 µM | 0.18% of 360,000 active | AID 493084; in the data active = activation above about 30%
#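 Agonist-mode FDSS calcium read (Ex 480/Em 530, 1 s cycles) in 1536-well TRHR cells with fluo-8 dye, after 10-cycle baseline and 23 nL compound addition; TRH at EC20 (10 nM final) added afterwards for the enhancer phase.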
# A number is an active result; n = inactive; u = inconclusive; x = no result shown.
SMILES,KCNH2 3.1 inh,TRPML1 inh,TRHR PAM,TRPML1 agonist,KCNH2 WT inh,TRHR ag
COc1ccc2c(c1)C(=O)N1[C@H]3c4cc(OC)ccc4OC[C@@H]3[C@H](c3ccccc3)[C@]1(C)C(=O)N2,n,n,n,n,n,n
CC(=O)Nc1cccc(C(=O)/C=C/c2ccc(N(C)C)cc2)c1,n,u,n,72,n,153
Cc1cc(=O)c(C(=O)O)cn1Nc1ccc(Cl)cc1,n,n,n,n,n,n
O=C1c2cccc3c(O)ccc(c23)C(=O)N1Cc1ccccc1,n,n,40,97,n,154
COc1cc(CCC(=O)OCC(=O)Nc2ccccc2C#N)cc(OC)c1OC,n,n,34,n,x,n
CSc1ncccc1C(=O)OC(C)C(=O)Nc1cccc(S(=O)(=O)N2CCOCC2)c1 (centres undefined),n,n,x,n,-315.1,x
CC(=O)Nc1cc2nc(C)n(Cc3ccc([N+](=O)[O-])cc3)c2nc1C,n,n,n,n,n,n
Cc1ccc(N(C(C)C(=O)Nc2cc(Cl)ccc2Oc2ccccc2)S(C)(=O)=O)cc1 (centres undefined),-72,n,n,n,n,n
Cc1ccc(N2CC(NC(=O)c3cccc(Cl)c3)CC2=O)cc1C (centres undefined),x,n,n,n,x,n
COc1ccc(S(=O)(=O)N2CCCCC2)cc1NC(=O)Cc1cccs1,-76,n,n,n,n,n
Cc1ccnc(NC(=O)c2cc([N+](=O)[O-])cc([N+](=O)[O-])c2)c1,-89,n,n,n,n,n
C=CC(=O)Nc1cccc(CN2C(=O)N(c3cc(OC)cc(OC)c3)Cc3cnc(NCCCCN(CC)CC)nc32)c1,n,n,x,n,n,x
c1ccc(-n2nnnc2Sc2n[nH]c(-c3ccncc3)n2)cc1,-189,n,n,n,-200,n
O=C(Nc1cccc(-c2csc(Nc3ccccc3)n2)c1)c1ccccc1,-79,n,n,n,n,n
CCn1cc(/C=C(\NC(=O)c2ccccc2OC)C(=O)NCCN2CCOCC2)c2ccccc21,n,n,x,n,n,x
O=C(CSc1nc2ccccc2c(=O)n1-c1ccc(F)cc1F)c1c[nH]c2ccccc12,n,n,n,n,-122,n
Cc1ccc(OC(C)C(=O)N(C)Cc2ccccc2)c([N+](=O)[O-])n1 (centres undefined),n,n,39,n,n,n
CCOC(=O)C1=C(C)NC2=C(C(=O)CCC2)C1c1ccc(O)c(OCC)c1 (centres undefined),n,n,34,n,n,n
Cc1cc(N/N=C/c2ccc(N(C)C)cc2)nc(NCc2ccccc2)n1,n,n,n,n,n,n
CCC(=O)N/N=C/c1ccc(-c2ccc([N+](=O)[O-])cc2)o1,n,n,n,n,n,n
O=C(NN=C1C2CC3CC(C2)CC1C3)c1ccncc1,n,n,x,n,-183,x
CC(=O)Nc1cc(-c2ccccc2Cl)cn2c(-c3ccc(S(C)(=O)=O)cc3)cnc12,x,x,x,n,x,x
Cc1ccccc1C(=O)c1cccn1CC(=O)NCCN1CCN(c2cccc(C)c2C)CC1,-79,n,n,n,u,n
O=C(COc1ccccc1F)NC1CC(=O)N(c2ccc3c(c2)OCCO3)C1 (centres undefined),x,n,n,n,x,n
Cc1cc(N2CCN(S(=O)(=O)c3ccccc3)CC2)c2ccccc2n1,n,n,n,n,-109,n
SMILES,KCNH2 3.1 inh,TRPML1 inh,TRHR PAM,TRPML1 agonist,KCNH2 WT inh,TRHR ag
O=C(c1cc([N+](=O)[O-])ccc1N1CCOCC1)N1CCCCC1,n,n,n,n,n,n
COc1ccc(-n2ncc(C(=O)Nc3cccc(C(F)(F)F)c3)c2C2CCN(C(=O)OC(C)(C)C)CC2)cc1,x,n,n,n,x,n
Cc1ccc(Nc2cc(C)nc(-c3ccccc3O)n2)cc1,n,n,n,n,n,n
COc1ccc(CNC(=O)c2ccc(S(=O)(=O)NCc3ccco3)cc2)cc1,n,n,n,n,n,n
Cc1ccc(N2CCC3CC2c2cc(-c4ccc(C(F)(F)F)cc4)ccc23)cc1 (centres undefined),n,n,x,n,n,x
Brc1ccccc1/C=N/Nc1ccc2ccccc2n1,n,n,n,n,n,n
Cc1cc(C)n(S(=O)(=O)/C=C/c2ccccc2)n1,n,n,n,n,-88,n
CC(=O)Nc1c(C)nn(-c2ccc([N+](=O)[O-])cc2)c1C,n,n,37,n,n,n
O=C(Nc1nnc(-c2ccc(Cl)cc2)o1)c1nc2ccccc2s1,n,n,n,87,n,n
Fc1ccc(OCCCCCN2CCCC2)cc1,-98,n,n,n,n,n
O=C(c1cc([N+](=O)[O-])ccc1N1CCOCC1)N1CCN(c2ccc([N+](=O)[O-])cc2)CC1,-106,n,n,n,-125,n
C[C@H](CO)N1C[C@H](C)[C@@H](CN(C)S(=O)(=O)c2ccc(F)cc2)Oc2ccc(NC(=O)C3CCCCC3)cc2C1=O,n,n,x,n,n,x
CCc1ccc2nc(N(CCCN(C)C)C(=O)c3ccc(S(=O)(=O)N(C)C4CCCCC4)cc3)sc2c1,-72,n,n,n,n,n
Cc1cc(N2CCN(c3nc(-c4ccccc4)cs3)CC2)c2ccccc2n1,-79,n,n,n,n,n
COc1cc(CCC(=O)OCC(=O)c2ccc[nH]2)cc(OC)c1OC,n,n,n,n,-94,n
Cc1cc2c(s1)c1cnn(Cc3ccc(-n4cncn4)cc3)c(=O)c1n2C,x,x,n,x,x,n
Cc1ccccc1NC(=O)C(C)OC(=O)C1CCCO1 (centres undefined),n,n,x,n,n,x
Cc1cn([C@H]2C[C@H](O)[C@@H](/C=C/C(=O)NCCC(c3ccccc3)c3ccccc3)O2)c(=O)[nH]c1=O,x,n,x,n,x,x
COC(=O)C1CCN(C(=O)[C@H](C)NC(=O)C2CC(=O)N(c3ccc(F)cc3)C2)CC1 (some centres undefined),n,n,n,n,n,n
CC(C)c1ccc(NC(=O)CN(C)C2=NS(=O)(=O)c3ccccc32)cc1,n,n,x,n,n,x
CCN1CCSc2ccc(C(=O)NC(C)c3ccccc3)cc21 (centres undefined),x,n,n,n,x,n
CC(C)(C)c1ccccc1NC(=O)CN1C(=O)NC2(CCCCCC2)C1=O,n,n,n,n,-170,n
COc1cccc(C(=O)N2CCCc3ccccc32)c1OC,n,n,x,n,n,x
CCOc1ccc2nc(N3CCCC(C(=O)N4CCN(CC)CC4)C3)sc2c1 (centres undefined),-86,n,n,n,n,n
COc1ccc(OC)c(C2C(C(=O)c3cccs3)=C(O)C(=O)N2CCN2CCOCC2)c1 (centres undefined),n,n,n,n,n,n
CCN(CC(=O)Nc1c(F)cccc1F)C(=O)c1ccccc1F,n,n,n,n,n,n

# Compound activity from PubChem BioAssay.
